In all, about 1,400 sequences were measured (“thermal melting temperature (Tm) of peptide-HLA complex”: median about 60, lowest 2% from about 45 on). This is one part of a sample in which the lowest values are shown more often than they occur.
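Note: lysates heated 10 min at 37–73 °C, complexes pulled down with pan-HLA I antibody, peptide signal by DIA-MS relative to 37 °C, Tm where half the complex is unfolded.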

In the experiment the target is HLA-B*07:02. As to the kind of experiment: thermal melting temperature (Tm) of peptide-HLA complex; higher = more thermostable pHLA complex. Conditions: C1R-B*07:02.
VPEVTKPSL returned a thermal melting temperature of 57.6 °C.

The sequence KPYQGNPTF came in with a thermal melting temperature of 57.5 °C.

Sequence RPVLWVGV yielded a thermal melting temperature of 60.8 °C.

In the case of APSGTRVVQVL, the thermal melting temperature worked out at 41.4 °C.

The sequence SPRAPVSPLKF showed a thermal melting temperature of 59.5 °C.

As to LPHSATVTL, the thermal melting temperature amounted to 60.7 °C.

As to YPTISLHAL, the thermal melting temperature was 59.8 °C.

QPIDNVSRNLL gave a thermal melting temperature of 59.3 °C.

GPRNVLLFL: the thermal melting temperature worked out at 55.1 °C.

KMLTFLML: the thermal melting temperature was 61.7 °C.

In turn, APRTVALTAL showed a thermal melting temperature of 62.9 °C.

In turn, GPRSSLRVL displayed a thermal melting temperature of 58.9 °C.

For the sequence TPQGFRSTL, the thermal melting temperature stood at 60 °C.

In the case of SPAFSTRVL, the thermal melting temperature came out at 60.3 °C.

For the sequence WPHPPGPFL, the thermal melting temperature was 62.3 °C.

On to QPIPFPKEAL, for which the thermal melting temperature stood at 60.7 °C.

These data come from the supplement of paper PMC7726561.
